The results in this text go back to PubChem BioAssay (NCI).

Molecules are shown by their SMILES. Several values for one entry are separate records, joined by “and”; a condition that tells them apart may be missing. Equal values may be shown once. This is part of a sample that, as a whole, favours compounds with a hit. Of some 83,000 tested, about 20% had one in any assay.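 A percent growth of 40 corresponds to 60% growth inhibition; 0 means no net growth; -100 means all cells died. Active threshold: below 10.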 Some structures have more than one record in an assay (separate samples or runs), and their calls can disagree. Activity calls are given as the source filed them.

What all share (assay): NCI-60 one-dose screen, 48 h (100 = growth as untreated, 0 = no growth, -100 = all killed)
Holding throughout (conditions): 10 µM

For assay [1], the system named is HOP-92 NSCLC.
In assay [2] the test system is K-562 leukemia.
Assay [3] concerns RXF 393 renal.
Assay [4] deals with UACC-257 melanoma.
Assay [5] deals with SK-MEL-2 melanoma.
For assay [6], the system named is SN12C renal.
For assay [7], the system named is TK-10 renal.
Assay [8] concerns CAKI-1 renal.
The test system of assay [9] is A498 renal.
Assay [10] has as its system RPMI-8226 leukemia.
The subject of assay [11] is OVCAR-3 ovarian.
In assay [12] the test system is MDA-MB-435 melanoma.
Assay [13] has as its system HCC-2998 colon.

`C/C=C/CC(C)C(O)[C@H](NC(=O)[C@@H]1CCCN1C(=O)C(C)(C)NC(=O)CCCCCCCCC)C(=O)NC(C)(C)C(=O)N[C@@H](CCC(N)=O)C(=O)N[C@H](CCC(N)=O)C(=O)NC(C)(C)C(=O)NC(C)(C)C(=O)N[C@@H](CCC(N)=O)C(=O)N[C@H](CC(C)C)C(=O)N[C@H](CO)CC(C)C` (stereo partly specified): the growth in assay [1] is -16.5% (active) and -24.9% (active); in [2], -50.1% (active) and 18% (inactive); in [3], -54.3% (active) and -73.3% (active); in [4], -71.9% (active) and -73.2% (active); in assay [5], -48.1% (active) and -31.4% (active); in assay [6] it was 2.83% (active) and -20.9% (active). The growth in [7] was 25.8% (inactive) and -4.38% (active); in assay [8] it was 17.6% (inactive) and 1.1% (active); in assay [9] it was -48.1% (active) and -26.1% (active); in [10], -13.2% (active) and -31.7% (active); in [11] it was -18.7% (active); in [12], -52.8% (active) and -87.1% (active). Besides, the growth in [13] was -36.1% (active) and -5.11% (active).
In the case of `CC1=C[C@H]2O[C@@H]3C[C@H]4OC(=O)/C=C\C=C\[C@H]([C@@H](C)O)OCC[C@@H](C)[C@H](O)C(=O)OC[C@@]2(CC1)[C@]4(C)[C@]31CO1`, the growth in assay [1] is -22% (active); in [2] it was -10.1% (active); in [3] it was -73.7% (active); in assay [5], -53.2% (active); in [6] it was -19% (active); in [7], -25.4% (active). Also, the growth in [9] is -80.6% (active); in [10], -28.7% (active); in [11], -18.2% (active); in [12] it was -85.2% (active); in assay [13] it was -59.9% (active).
On to `C[C@@H]1C[C@H]2C(=O)O[C@@H](C)C(NC(=O)[C@H](Cc3cc(F)cc(F)c3)NC(=O)Nc3ccc(OS(=O)(=O)F)cc3)C(=O)N3CCC[C@H]3C(=O)N3CCO[C@H](C)[C@H]3C(=O)N[C@@H](CO)C(=O)N2C1` (stereo partly specified), for which the growth was 9.16% (active) in assay [1]; 20.7% (inactive) in assay [2]; -5.55% (active) in [3]; 16.2% (inactive) in [4]; 21.1% (inactive) in assay [6]; 71.7% (inactive) in [7]. The growth in [8] was 39.4% (inactive); in assay [10], 19.7% (inactive); in [12], 20.8% (inactive); in [13], 23.9% (inactive).
Regarding `CC1=C2C(=C[C@@](C)(COC(=O)c3ccc(S(=O)(=O)F)cc3)[C@@H]2O)C(=O)[C@](C)(O)C12CC2`, the growth in [2] was 6.74% (active); in assay [3], -88.8% (active); in assay [4], -52.7% (active); in assay [6], -2.35% (active); in [7], -6.77% (active); in [8] it was -0.688% (active). Further, the growth was 89.7% (inactive) in assay [10], -72.2% (active) in assay [12] and -50.6% (active) in assay [13].
Take `COc1cc(C)c(-c2ccc(OC)c(=O)cc2C)c(OC)c1OC`: the growth was 39.6% (inactive) and 85.5% (inactive) in assay [1]; 6.36% (active) and 85.8% (inactive) in assay [2]; -10.8% (active) and 115% (inactive) in assay [3]; 56.2% (inactive) and 97.6% (inactive) in assay [4]; 0.162% (active) and 113% (inactive) in assay [5]; 37.1% (inactive) and 98.3% (inactive) in [6]. Further, the growth in [7] is 94.5% (inactive) and 94.2% (inactive); in assay [8], 39.6% (inactive) and 86.1% (inactive); in assay [9] it was -18% (active) and 86.9% (inactive); in [10] it was 15% (inactive) and 94.4% (inactive); in assay [12], -4.07% (active) and 99.6% (inactive); in assay [13] it was 10.6% (inactive) and 114% (inactive).
`C/C=C/CC(C)C(O)[C@H](NC(=O)[C@@H]1CCCN1C(=O)C(C)(C)NC(=O)CCCCCCCCC)C(=O)N[C@@](C)(CC)C(=O)N[C@@H](CCC(N)=O)C(=O)N[C@H](CCC(N)=O)C(=O)NC(C)(C)C(=O)N[C@@](C)(CC)C(=O)N[C@@H](CCC(N)=O)C(=O)N[C@H](CC(C)C)C(=O)N[C@H](CO)CC(C)C` (stereo partly specified): the growth in [1] is 91.5% (inactive) and -58.8% (active); in [2], 90.4% (inactive) and 4.32% (active); in assay [3], 129% (inactive) and -75.3% (active); in assay [4] it was 108% (inactive) and -83% (active); in [5], 121% (inactive) and -72.1% (active); in assay [6], 101% (inactive) and -44.1% (active). For the same molecule, the growth in [7] was 108% (inactive) and -53.4% (active); in [8], 99.7% (inactive) and -21.7% (active); in assay [9], 97.3% (inactive) and -52.9% (active); in assay [10] it was 103% (inactive) and -46.2% (active); in assay [11], 8.27% (active); in assay [12] it was 105% (inactive) and -93.7% (active). Moreover, the growth in assay [13] was 116% (inactive) and -19.6% (active).
On to `O=C(CCCc1ccc(N(CCCl)CCCl)cc1)OCc1ccccc1`, for which the growth was 103% (inactive) in [1]; 93.8% (inactive) in [2]; 109% (inactive) in assay [3]; 94.1% (inactive) in [4]; 111% (inactive) in assay [5]; 79.1% (inactive) in assay [6]. The growth was 107% (inactive) in assay [7]; 73.7% (inactive) in [8]; 98.5% (inactive) in assay [9]; 96.3% (inactive) in assay [10]; 94.4% (inactive) in assay [12]; 101% (inactive) in assay [13].
As to `COc1cc2c(O[C@@H]3OC[C@H](O)[C@H](O)[C@H]3O)c3c(c(-c4ccc5c(c4)OCO5)c2cc1OC)C(=O)OC3`, the growth was 19.3% (inactive) in assay [2]; 53.6% (inactive) in assay [3]; 23.6% (inactive) in assay [4]; 49% (inactive) in assay [5]; 56.2% (inactive) in assay [6]; 15% (inactive) in assay [9]. Also, the growth in assay [10] was 89.8% (inactive); in assay [11] it was 80.2% (inactive); in assay [12], 39.5% (inactive); in assay [13] it was 73.4% (inactive).
Turning to `CC1=C2C(=C[C@@](C)(C=O)[C@@H]2O)C(=O)[C@](C)(O)C12CC2`, the growth in assay [1] was -8.36% (active); in assay [2], 24.2% (inactive); in assay [3], -77% (active); in [4], 6.75% (active); in assay [5], -37.8% (active); in [6] it was 26.1% (inactive). In addition, the growth in assay [7] was 2.16% (active); in [8], 12.6% (inactive); in [9], -57% (active); in assay [11], -10.1% (active); in [13], -25.1% (active).
